Hit rate of the full screen: of about 69,000 compounds, about 8,600 (12%) showed an effect of 50% or more. This excerpt belongs to a sample that is enriched for strong results.

114 compounds from ChEMBL document CHEMBL4513216, “Probing the Open Global Health Chemical Diversity Library for Multistage-Active Starting Points for Next-Generation Antimalarials” (ACS Infect Dis, 2020) can be followed below.

The subject of the assay is Plasmodium berghei. Nature of the assay: Screen against P. berghei liver stage (PbLuc), transformed with Luciferase, at 10uM. The assay is classed as functional, HepG2. Particulars: tested at 10 uM.
For `O[C@@H]1CN(Cc2ccc(F)c(F)c2)CC[C@H]1NCc1ccccn1`, the INHIBITION came to 46.7%.
Turning to `Fc1ccc(CN2CCO[C@H]3[C@H](Oc4ccccn4)CC[C@@H]32)cc1`, the INHIBITION came to 61.5%.
The value for `Clc1ccccc1-c1nnc(CN2CCCC2Cn2cncn2)o1` (centres undefined) was 27.4%; that for `CSCC(CCO)NC(=O)c1cccc(F)c1Cl` (centres undefined) was 65.9%; that for `O=C(NCCCN1CCOCC1)c1ccn(COc2ccc(Br)cc2)n1` was 47.4%.
`CCc1ccc(O)c(C(=O)N2CCCN(CC(=O)N(CC)CC)CC2)c1`: the INHIBITION was -1.57%.
As to `Cc1ncccc1C(=O)N1CCC2(CCc3ccccc3C(=O)N2)C1` (centres undefined), the INHIBITION amounted to 13.79%.
To `CC(=O)c1cccc(-c2nc3c([nH]2)CCNC3)c1F` belongs 37.8%; to `O=C(c1cnccn1)N1CCC2(CC1)CC(Oc1ccccc1)CO2` (centres undefined), 41.3%; to `Cc1nc(CC2CCN(Cc3ccc(CCC(C)(C)O)cc3)CC2)no1`, 60.7%.
`COC(=O)C1CCCN1C(=O)c1ccc(-n2nc(C)cc2C)cc1` (centres undefined): the INHIBITION was found to be -16.8%.
`c1cnnc(N2CCCC2CNc2ncnc3ccccc23)c1` (centres undefined): the INHIBITION worked out at 64.7%.
To `O=C(Nc1cccc(F)c1)NC1CCN(Cc2ccncc2)CC1` belongs 45.4%; to `CCN1CCC(NC(=O)N(C)Cc2csc3ccccc23)CC1`, 27.6%; to `COc1nc2c(cc1C(=O)NC(C)Cc1cc(C)n[nH]1)CCC2` (centres undefined), -37.9%.
The value for `CC(C)(C)c1ncc(CNCC2CCCN2c2cccnn2)s1` (centres undefined) was 31.3%; that for `CC(NC(=O)C1CCN(S(N)(=O)=O)CC1)c1cccc(OC(F)F)c1` (centres undefined) was 17%; that for `Cc1ccc(NC2CCN(C(=O)c3ccc(Cl)o3)CC2)nn1` was -33.5%.
To `Cc1ccc(O)c(CNc2cccc(OCCF)c2)n1` belongs 9.91%; to `CC(=O)c1cccc(NC(=O)Cn2cc(-c3ccccc3)ncc2=O)c1`, 17%.
As for `O=C(c1cscn1)N1CC[C@@H]2[C@@H]1CCN2C1CCOCC1`, the INHIBITION amounted to -23.1%.
The value for `COc1ccccc1C1CC(=O)Nc2nc(N3CCCCC3)sc21` (centres undefined) was 15.1%.
To `CCN1CCN(C(=O)CCC2CCN(C(=O)CCSC)CC2)CC1` belongs 33.5%; to `CCC1CCCCCN1C(=O)c1cc(C#N)c(SC)[nH]c1=O` (centres undefined), 49.9%.
In the case of `NC(=O)C1CCCN1Cc1nccn1CC(F)(F)F` (centres undefined), the INHIBITION is listed as 30.9%.
On to `O=C(NCCO)C1CN(c2cncnc2)CCO1` (centres undefined), for which the INHIBITION is reported as 3.91%.
For the compound `Cc1nn(C)c2ncnc(N3CCCC(OCc4cccnc4)C3)c12` (centres undefined), the INHIBITION is reported as 25.1%.
The value for `CC(C)N(CC(N)=O)C(=O)CCC(=O)c1ccc(F)cc1F` was 23.7%; that for `COCc1nc(C2CC2)nn1-c1cccc(F)c1` was -19.8%; that for `CCn1ccnc1CN1CCN(CCOc2ccccc2OC)CC1` was 27.1%.
To `Cc1nc(C2CCCN2CCS(C)(=O)=O)no1` (centres undefined) belongs 26.55%.
The value for `Cc1ccc(C(=O)CN(C2=NCCCCC2)c2ccccc2)cc1` was 44.1%.
As for `COc1ccc(COCC(=O)N2CCCC(n3cncn3)C2)cc1` (centres undefined), the INHIBITION is given as -9.76%.
To `CN(C)c1ncccc1CNC(=O)N1CCCC1c1ccsc1` (centres undefined) belongs -0.847%.
The value for `Cc1ccc(CN(C(=O)NC2CCS(=O)(=O)C2)C2CC2)o1` (centres undefined) was 2.79%.
On to `O=C(c1cocn1)N1CCC[C@]2(C[C@@H](Oc3ncccc3F)CO2)C1`, for which the INHIBITION is on record as -26.5%.
To `COc1cccc(-c2noc(C3CCN(CC4CCCCC4)C3)n2)c1` (centres undefined) belongs 67.9%.
The value for `CS(=O)(=O)N1Cc2ccnn2CC(C(=O)NCc2cccnc2)C1` (centres undefined) was 77.4%; that for `Cc1csc2ncnc(N3CCC(Cn4cc(C(C)(C)N)nn4)CC3)c12` was 84.2%.
As to `c1ccc(-c2cc(CN3CCC(c4ccn[nH]4)CC3)on2)cc1`, the INHIBITION was determined as 73.5%.
The value for `Cc1ccc([C@]2(O)CC[C@H]3CN(Cc4cccc(Cl)c4Cl)C[C@H]32)nc1` was 62%; that for `Cn1ccnc1CCC1CCCCN1Cc1cnc(N2CCCC2)nc1` (centres undefined) was -25%; that for `CN1CCN(C2CCN(CCOc3cccc(F)c3)CC2)C1=O` was 5.9%.
To `Cc1cc2nc(C(C)C)cc(NCC(c3ccccn3)N(C)C)n2n1` (centres undefined) belongs 28%.
To `COc1cc2c(cc1CNCc1cccnc1OC)OC(C)C2` (centres undefined) belongs 60.2%.
For the compound `COc1ccc(CN2CC[C@H]3O[C@@H](C(=O)NCC4CC4)CC[C@H]32)cc1`, the INHIBITION worked out at 53%.
To `CN1C[C@H](COCC2CC2)[C@H]2CCN(Cc3ccco3)CC[C@H]2C1=O` belongs 33.4%; to `CCC[C@@H]1CN(S(=O)(=O)c2ccc3[nH]c(=O)[nH]c3c2)C[C@H]1NC(C)=O`, 3.73%.
To `O=C(NCCC1COc2ccccc2O1)c1ccc(-c2cn[nH]c2)nc1` (centres undefined) belongs 48.9%; to `Cc1ccsc1CNC(=O)c1ccc(N2CCNC2=O)cc1`, 25.2%; to `C[C@@H]1CN(C(=O)c2cccn2C)C[C@]12CCN(c1ccsc1)C2=O`, 8.93%.
Regarding `O=c1c2cccnc2ccn1Cc1nccn1C1CC1`, the INHIBITION is recorded as 14.9%.
To `O=C(CN1CCOC(Cn2cccn2)C1)NC(C1CC1)C1CC1` (centres undefined) belongs 58.2%.
The value for `Cc1nc(C)n(CC2CN(CCCOc3ccc(F)cc3)CCO2)n1` (centres undefined) was 25.6%; that for `O=C(c1ccc2c(c1)OCO2)N1CCCC(n2ccnc2)C1` (centres undefined) was -9.37%.
For `O=C(COCc1nc(-c2ccncc2)no1)N1CCCCC1`, the INHIBITION came to -19.7%.
The value for `c1ccc(-c2nc(CN3CCOC(Cn4cccn4)C3)cs2)cc1` (centres undefined) was -6.04%.
To `CCN(CC)C(=O)Cn1c(=O)n(Cc2ccco2)c2ncccc21` belongs 51.5%; to `Cc1nn(C)c(N(C)C)c1CNCc1cccc(Cl)c1`, 68.1%; to `CC(C(=O)Nc1nccs1)N(C)Cc1cccc(C#N)c1` (centres undefined), 22.6%.
For the compound `Cc1noc(NCc2cn(C)nc2-c2cccnc2)n1`, the INHIBITION stood at 41.5%.
For `Cc1cc(F)ccc1NC(=O)NCC(C)N1CCOCC1` (centres undefined), the INHIBITION came out at 39%.
For the compound `CNc1ncc(CN(C)C(=O)[C@@]23CNC[C@@H]2CN(C(=O)C2CC2)C3)cn1`, the INHIBITION worked out at -149%.
`Cc1cc(C)n(CC2CN(CC(=O)N3CCNC3=O)CCO2)n1` (centres undefined): the INHIBITION was determined as -3.7%.
To `O=C(NC1CCN(c2ccc(-c3ccccc3F)nn2)C1)c1cc[nH]n1` (centres undefined) belongs 49.5%; to `COC1CCN(c2ccc(NC(=O)Cn3cccc3)cc2)CC1`, 14.2%; to `CCc1cc(NC2CCS(=O)(=O)C2)nc(N2CCCCC2)n1` (centres undefined), 52.6%.
Regarding `COc1ccc2cnn(CC(=O)NC3CCCC3)c(=O)c2c1OC`, the INHIBITION was found to be 40.5%.
On to `C=C(C)CN(CC)C(=O)CN(C)C1CCc2ccccc21` (centres undefined), for which the INHIBITION came to -2.725%.
In the case of `O=C1COc2c(cccc2C(=O)N2CCCC(n3cccn3)C2)N1` (centres undefined), the INHIBITION is given as -4.94%.
Consider `Cc1nnc(C(C)N2CCN(Cc3ccc(C(F)(F)F)cc3)CC2)o1` (centres undefined), for which the INHIBITION is on record as -43.5%.
For the compound `COc1ncc(CN2CCC3(CCNC(=O)CC3)CC2)cn1`, the INHIBITION is recorded as 39.5%.
As to `CC(=O)N1CCC(c2[nH]ncc2S(C)(=O)=O)CC1`, the INHIBITION is 4.41%.
Consider `CC(C)=CCN1CCN(Cc2nccn2C)C(C)C1` (centres undefined), for which the INHIBITION was found to be 35.77%.
Turning to `NC(=O)Nc1cccc(C(=O)N(Cc2ccncc2)C2CC2)c1`, the INHIBITION worked out at 71.1%.
The value for `CN(C)Cc1cnc2n1CCN(C(=O)Cc1ccc(F)cc1)CC2` was 52.6%; that for `CS(=O)(=O)NCC1CCCN(C(=O)Nc2ccccc2N2CCCC2)C1` (centres undefined) was -75.9%.
To `CN(Cc1n[nH]c2c1CCCC2)C(=O)c1cccc(CCC(C)(C)O)c1` belongs 48.5%.
As to `O=C(c1cnco1)N1CCC(Cc2cnc3ccccc3c2)CC1`, the INHIBITION was 14.4%.
The value for `Cc1ccnc(NC(=O)c2ccc(F)c(S(=O)(=O)NC3CC3)c2)c1` was -25.4%.
To `O=C1CCC2(CCCO2)CCN1Cc1noc(C2CCCC2)n1` (centres undefined) belongs 26.7%; to `COc1cccc(CN2CCCC3(CCN(C(=O)[C@H]4CCCO4)C3)C2)c1` (some centres undefined), 13.2%; to `Cn1cc(CN2CCCN(C(=O)c3ccc4ccccc4n3)CC2)cn1`, 52.35%.
Take `CC(C)c1ocnc1C(=O)NC1(c2cccc(F)c2)CCOCC1`: the INHIBITION worked out at 60.3%.
The value for `CN(Cc1nc(-c2ccccc2)no1)Cc1cnc(N2CCOCC2)s1` was 25.8%; that for `Cc1nnc(CN2CCN(Cc3nccn3C)CC2)n1C` was 59.3%; that for `Cc1noc(COCC(=O)Nc2ccc(Br)c(C)n2)n1` was 10.7%.
As to `CCOc1cccc(C(C)NCc2ccc(OC)c(OC)c2OC)c1` (centres undefined), the INHIBITION was 38.5%.
To `COCc1ncc(CN2C[C@@H](C(=O)O)[C@H](C(C)C)C2)cn1` belongs 24.2%; to `CCCN1CCN(S(=O)(=O)c2ccccc2OC)[C@H]2CS(=O)(=O)C[C@H]21`, 65.7%.
To `CCC(C)Sc1nncn1-c1ccc(OC)nc1` (centres undefined) belongs -30.5%; to `Cc1cccc(CN2C[C@@H]3COC[C@]3(CNC(=O)C3CCC3)C2)c1`, 65.7%.
To `COc1cc(/C=C/c2ncc(C(=O)O)s2)cc(Cl)c1O` belongs -20.9%.
Regarding `CCn1cc(CN2CCCC(c3[nH]ncc3-c3ccc(F)cc3)C2)cn1` (centres undefined), the INHIBITION is on record as 9.52%.
As to `Cc1ccc(C(=O)N2CCCC2c2nnc3n2CCCCC3)s1` (centres undefined), the INHIBITION was 13%.
To `CCC(CNC(=O)Cc1c(C)noc1C)N1CCCC1` (centres undefined) belongs 57.3%; to `CC[C@@H]1N(Cc2ccsc2)CCC[C@]12CCC(=O)N2C`, 23.2%; to `CN(C)C(=O)COCc1cncc2c1CCN(Cc1ccccc1)C2`, -45.5%.
With `CCCOc1ccccc1NCC(=O)Nc1ccc(CC)cc1`, the INHIBITION is recorded as 15%.
Turning to `COc1ccc(-c2cc(N)on2)cc1`, the INHIBITION is -3.34%.
As for `c1cnc2c(-c3nccn3C[C@@H]3CCCN4CCCC[C@H]34)cccc2c1`, the INHIBITION is 20.2%.
With `CCNC(=O)N1CCC(NC(=O)NCCCc2cccc(F)c2)C1` (centres undefined), the INHIBITION was determined as 35%.
Regarding `O=C(NCC(O)c1ccoc1)Nc1cccs1` (centres undefined), the INHIBITION is reported as 19.8%.
The value for `CN1CCCNC(=O)C12CCN(C(=O)c1ccc3[nH]cnc3c1)CC2` was 20.2%.
The value for `CCC(O)Cn1cc(C2=CCN(Cc3cc(O)nc(C)n3)CC2)cn1` (centres undefined) was 52%; that for `CCN1CCn2c(C)cnc2C12CCN(C(=O)COC)CC2` was -6.05%; that for `Cc1n[nH]c(C)c1-c1cnc(CC2CCN(C(C)C)CC2)cn1` was 23.2%.
The value for `Cc1nc2c(c(N3CCCOCC3)n1)CCN(c1nccs1)CC2` was 41.1%; that for `O=S(=O)(c1c(F)cccc1F)N1CCCC1c1nnc2n1CCCCC2` (centres undefined) was -21.2%.
As for `O[C@H]1CN(Cc2ccc3c(c2)OCCO3)CC[C@@]12CCCO2`, the INHIBITION was 19.6%.
To `CN(C)CC(=O)NC1CC(=O)N(CCc2ccccc2)C1` (centres undefined) belongs 11.2%; to `Cn1ncc2c(NCC(=O)N3CCNCC3)nc(C(C)(C)C)nc21`, 16.8%; to `CC(C)c1cc(CSCCC(=O)O)no1`, -46.4%.
Regarding `CN(C)C(=O)NCc1cc2n(n1)CCCN(CC1[C@H]3CNC[C@@H]13)C2` (some centres undefined), the INHIBITION is listed as -14.6%.
